High-throughput results as filed in PubChem.
ELG1 DNA repair = blocks ELG1-dependent DNA repair in HEK293T cells. actives 2.3% (n = 330,000). Potency, µM (top dose mostly 46.1 µM), for the others: top-dose activity change, negative = inhibition, actives largely listed as inhibitors. HEK293T ELG1-luciferase reporter, luminescence, 16 h; DNA damage induced by 5-fluorouridine; also: potency is read from the fitted curve at half-maximal effect; nearly all actives have a fitted effect of over 55% in size
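Quantitative HTS, concentration-response format. 2,000 cells/well co-treated with 5-fluorouridine and compound, 16 hr in 5% CO2 at 37 °C; ONE-Glo luminescence read after 30 min.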
TDP1 cell noCPT = qHTS for Inhibitors of human tyrosyl-DNA phosphodiesterase 1 (TDP1): qHTS in cells in absence of CPT; DT40 Tdp1-/- hTDP1 cells, no CPT, ATP luminescence, 48 h; Potency, µM (highest dose often 46.2 µM), for the others: at the top dose activity change, negative = growth inhibition, most hits filed as inhibitors; actives 15% (n = 420,000); AID 686978, 2013; also: potency is read from the fitted curve at half-maximal effect; nearly all actives have a fitted effect of over 55% in size
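Camptothecin absent (DMSO only). Human TDP1-complemented DT40 knockout cells, 400 cells/well, 37 °C for minimum 48 hr; ATP measured via CellTiter-Glo, 30 min dark incubation, luminescence.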
Gal4-VP16 FLuc = Gal4-VP16 reporter inhibition counter-screen | Drosophila S2 Gal4-VP16 UAS-luciferase, luminescence, 20 h | Potency, µM (top dose mostly 53.6 µM), without a hit: at the highest dose activity, negative = inhibition, most hits filed as inhibitors | actives 3.5% (n = 310,000);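 also: Gal4-VP16 expression switched on by copper sulfate through the metallothionein promoter; potency is read from the fitted curve at half-maximal effect; nearly all actives have a fitted effect of over 50% in size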
TDP1 cell CPT = DT40-hTDP1 cell growth loss with CPT; Potency, µM (doses to about 46.2 µM), for the others: top-dose activity change, negative = growth inhibition, most hits filed as inhibitors; actives 12% (n = 420,000); chicken DT40 Tdp1-/-;hTDP1 cells + 20 nM CPT, ATP luminescence, 48 h; AID 686979; also: potency is read from the fitted curve at half-maximal effect; nearly all actives have a fitted effect of over 55% in size
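Cell growth measured by CellTiter-Glo luminescence after a minimum 48 h, 37 C compound exposure with 20 nM CPT in Tdp1-knockout DT40 cells stably expressing hTDP1, seeded 400/well; qHTS titration format.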
RORgamma inh = ROR gamma (mouse) transcription inhibition | Drosophila S2 Gal4-RORgamma UAS-luciferase reporter, 20 h | P51450 | Potency, µM (series often up to 53.6 µM), inactives show at the highest dose activity change, negative = inhibition, actives largely listed as inhibitors | actives 5.4% (n = 310,000); also: potency is read from the fitted curve at half-maximal effect; nearly all actives have a fitted effect of over 60% in size
Target sequence (P51450 whole entry, looked up, the tested form may be a part): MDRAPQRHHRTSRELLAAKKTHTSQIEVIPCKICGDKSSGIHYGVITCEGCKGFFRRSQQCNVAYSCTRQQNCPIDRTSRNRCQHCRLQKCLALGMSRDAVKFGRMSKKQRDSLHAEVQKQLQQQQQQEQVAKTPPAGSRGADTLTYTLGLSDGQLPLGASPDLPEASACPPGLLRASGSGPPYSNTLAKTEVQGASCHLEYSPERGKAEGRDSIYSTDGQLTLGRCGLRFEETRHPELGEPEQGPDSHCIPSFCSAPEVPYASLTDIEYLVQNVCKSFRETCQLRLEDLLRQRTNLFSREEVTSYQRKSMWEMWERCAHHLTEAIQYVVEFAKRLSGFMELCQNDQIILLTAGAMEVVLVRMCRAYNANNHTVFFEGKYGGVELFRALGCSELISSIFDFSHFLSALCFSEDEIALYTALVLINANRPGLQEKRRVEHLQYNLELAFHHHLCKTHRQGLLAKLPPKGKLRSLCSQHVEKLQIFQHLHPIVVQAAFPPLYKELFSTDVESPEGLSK
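Luminescence from a UAS-regulated Photinus luciferase reporter in stably transfected Drosophila Schneider cells is measured; decreased signal marks ROR gamma inhibition. Fusion expression is induced by 700 uM copper sulfate for 20 hr.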
IL1B secr inh = inflammasome signaling inhibition, IL-1 beta readout. THP-1 LPS/ATP IL-1B secretion, AlphaLISA, 16 h; hits give low values. activity change, % at 57.5 µM. actives 4.7% (n = 360,000). AID 743279; in the data active = activity change below about -50%; inconclusive = mostly about -30% to -49%
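THP-1 cells pretreated 1 hr with compounds (up to 57.5 uM final), then stimulated with LPS (250 ng/mL final) plus ATP (1.25 mM final); secreted IL-1B measured by AlphaLISA after 16 hr, decreased signal indicating inhibition.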
Numbers without * were called inactive; [ ] = dose if it differs, or a comment. Most compounds without a hit are left out; they make up all but 21% or so of the library. Unless noted, calls follow the shape of the dose curve; as a rule, active = well fitted curve in the direction sought with a large enough effect; inconclusive = small, poorly fitted or top-dose-only effect, or another doubt; inactive = no such curve, though single readings can be large; an effect the other way counts as inactive or inconclusive. % is scaled to controls: 0 for no effect and ±100 for the full control effect.

`O=c1c(-c2ccc(F)cc2)nc2cnc(N3CCOCC3)nc2n1C[C@H]1CCCO1` gave TDP1 cell noCPT -2%, Gal4-VP16 FLuc -4%, TDP1 cell CPT -6% and RORgamma inh 3%.
For O=C1COc2ccc3ccccc3c21 the results were ELG1 DNA repair 7%, TDP1 cell noCPT -25%, Gal4-VP16 FLuc 6%, TDP1 cell CPT 4%, RORgamma inh -17% and IL1B secr inh 52.
For O=C(NCCCN1CCN(c2ccccc2F)CC1)c1sc2ncccc2c1-n1cccc1 the results were TDP1 cell noCPT 21µM* and TDP1 cell CPT inconclusive.
`COc1cc(CNCc2cccc3ccccc23)cc(OC)c1` gave ELG1 DNA repair 1%, TDP1 cell noCPT inconclusive, Gal4-VP16 FLuc -19%, TDP1 cell CPT inconclusive, RORgamma inh 47% and IL1B secr inh 8.
`Cc1cc(C(=O)CSc2nncs2)c(C)n1-c1ccc2c(c1)OCO2` gave ELG1 DNA repair inconclusive, TDP1 cell noCPT 18µM*, Gal4-VP16 FLuc inconclusive, TDP1 cell CPT 21µM*, RORgamma inh inconclusive and IL1B secr inh -69*.
Screening CCOCCCN1C(=O)CN(C2CCC(C)CC2)C(=O)C1c1ccc(C)cc1 (stereo unspecified) returned ELG1 DNA repair 4%, TDP1 cell noCPT 2.3µM*, Gal4-VP16 FLuc -2%, TDP1 cell CPT inconclusive, RORgamma inh 5% and IL1B secr inh -11.
`COc1ccc(NC(=O)CCNS(=O)(=O)c2cc(Br)ccc2Br)cc1S(N)(=O)=O` gave ELG1 DNA repair -7%, TDP1 cell noCPT -29%, Gal4-VP16 FLuc -2%, TDP1 cell CPT inconclusive, RORgamma inh -39% and IL1B secr inh 13.
For CC(C)C[C@H]1CN(CCCC[C@@H]2CNC(=O)C(=O)N2Cc2ccccc2)C(=O)C(=O)N1CC1CCCCC1 the results were TDP1 cell noCPT -1%, TDP1 cell CPT -1% and IL1B secr inh 5.
For O=C(NCc1ccccc1Cl)c1ccc2nc([C@@H]3O[C@H](CO)[C@H](O)[C@H](O)[C@H]3O)[nH]c2c1 the results were TDP1 cell noCPT 4%, TDP1 cell CPT -19% and IL1B secr inh -17.
Screening Cc1ccc(-c2noc(-c3ccc(N4CCOCC4)c([N+](=O)[O-])c3)n2)cc1 returned TDP1 cell noCPT 21µM* and TDP1 cell CPT -14%.
`O=C(Nc1ccc([N+](=O)[O-])cc1)c1cc(Cl)sc1Cl` gave ELG1 DNA repair -7%, TDP1 cell noCPT inconclusive, Gal4-VP16 FLuc 24%, TDP1 cell CPT inconclusive, RORgamma inh inconclusive and IL1B secr inh -6.
`Cc1ccc(CNC(=O)c2cc(C3CC3)nc3c2c(C)nn3-c2cccc(Cl)c2C)cc1` gave TDP1 cell noCPT -23% and TDP1 cell CPT -8%.
For O=C(c1ccccc1)N1N=C(C(F)(F)F)CC1(O)c1ccccc1 (stereo unspecified) the results were ELG1 DNA repair -3%, TDP1 cell noCPT inconclusive, Gal4-VP16 FLuc inconclusive, TDP1 cell CPT -2%, RORgamma inh -24%[1.91 µM] and IL1B secr inh 27.
`N#CCC(=O)Nc1nc(-c2ccc3c(c2)OCCO3)cs1` gave ELG1 DNA repair inconclusive, TDP1 cell noCPT inconclusive, Gal4-VP16 FLuc 3%, TDP1 cell CPT -19%, RORgamma inh 11% and IL1B secr inh -4.
CCOC(=O)c1c(S(=O)(=O)NCC(=O)Nc2ccc(F)cc2C)c(C)n(C)c1C was read as TDP1 cell noCPT -6% and TDP1 cell CPT 1%.
Cc1ccc(NC(=O)CN2C=NS(=O)(=O)c3ccccc32)cc1 was read as TDP1 cell noCPT -14% and TDP1 cell CPT -26%.
`O=C(O)c1cccc(Nc2ccncc2[N+](=O)[O-])c1` gave ELG1 DNA repair 6%, TDP1 cell noCPT 18µM*, Gal4-VP16 FLuc 3%, TDP1 cell CPT inconclusive, RORgamma inh -4% and IL1B secr inh -7.
Screening CCn1c(SCc2ccc(F)cc2)nnc1C1CCN(S(=O)(=O)c2ccc(OC)cc2)CC1 returned ELG1 DNA repair inconclusive, TDP1 cell noCPT 16µM*, Gal4-VP16 FLuc -17%, TDP1 cell CPT inconclusive, RORgamma inh 57% and IL1B secr inh -23.
`Cc1ccc[n+](/C(=C\C(=C=[N-])C#N)C(=O)c2ccc(Cl)cc2)c1` gave ELG1 DNA repair 2%, TDP1 cell noCPT -12%, Gal4-VP16 FLuc inconclusive, TDP1 cell CPT 8%, RORgamma inh 18µM* and IL1B secr inh 7.
`CCOC(=O)C1CCCN(C(=O)COc2ccc(S(=O)(=O)N3CCOCC3)cc2)C1` (stereo unspecified) gave ELG1 DNA repair 0%, TDP1 cell noCPT 1%, TDP1 cell CPT -8% and IL1B secr inh -75*.
`COc1ccc(-c2nc3c(C(=O)NCCN(C)C)cccc3c3ccccc23)cc1` gave TDP1 cell noCPT 4.1µM*, TDP1 cell CPT 1.3µM* and IL1B secr inh -100*.
`Cc1ccc(S(=O)(=O)N2CCN(Cc3cc(Br)ccc3O)CC2)cc1` gave TDP1 cell noCPT inconclusive and TDP1 cell CPT 18µM*.
For O=C(NCCCn1ccnc1)c1ccc(N2CCCCCC2)c([N+](=O)[O-])c1 the results were ELG1 DNA repair 9.2µM*, TDP1 cell noCPT inconclusive, Gal4-VP16 FLuc 5%, TDP1 cell CPT 18µM*, RORgamma inh 12% and IL1B secr inh -17.
Screening COCCN1C(=O)COc2ccccc2C1C(=O)NC1CCCCC1 (stereo unspecified) returned TDP1 cell noCPT -25%, TDP1 cell CPT -3% and IL1B secr inh 28.
`Cc1cc(Cl)ccc1Oc1nccc(N(C)C)c1C#N` gave ELG1 DNA repair -2%, TDP1 cell noCPT 16µM*, Gal4-VP16 FLuc inconclusive, TDP1 cell CPT inconclusive, RORgamma inh inconclusive and IL1B secr inh -70*.
